Bioassay records (PubChem)
The entries come from a sample that favours hits as a whole.
AMA1-RON2 inh: qHTS for Inhibitors of AMA1-RON; Towards Development of Antimalarial Drug Lead: Primary Screen | AID 720542, 2013 | AlphaScreen AMA1-biotinylated RON2 peptide binding | Plasmodium falciparum AMA1 (3D7) - RON2 peptide interaction | actives 0.2% (n = 360,000) | Potency, µM (doses to about 58.2 µM), for the others: top-dose activity change, negative = inhibition, actives largely listed as inhibitors;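 further: potency means the concentration at half of the fitted maximal effect; 0% = vehicle wells and -100% = peptide control; nearly all actives have a fitted effect of over 45% in size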
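AMA1 (3D7) with his tag at 25 nM final met compounds first, then biotinylated RON2 peptide at 25 nM; detection used donor plus acceptor beads, 10 µg/mL apiece, read by AlphaScreen after 30 min at room temperature.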
SARS PLP yeast: qHTS of Yeast-based Assay for SARS-CoV PLP; AID 485353, 2010; Potency, µM (doses to about 32.9 µM), for inactives: at the top dose activity, positive = growth rescue, usual class: activators; actives 0.19% (n = 330,000); S. cerevisiae expressing SARS-CoV PLpro, growth rescue; calls by dose curve; further: potency means the concentration at half of the fitted maximal effect; 0% is about no effect; nearly all actives have a fitted effect of over 55% in size
Shiga inhibitor: A qHTS for Small Molecule Inhibitors of Shiga Toxin | Vero cells, Shiga toxin protein synthesis inhibition reporter | inhibition, % at 38.7 µM | actives 9.2% (n = 290,000) | AID 2315, 2010; in the data active means inhibition mostly above about 28%, no sharp cut-off; inactive means mostly below about 43%; further: 0% is about no effect
AmpC no deterg: qHTS Inhibitors of AmpC Beta-Lactamase (assay without detergent). Potency, µM (series often up to 57.1 µM), for the others: at the highest dose activity change, negative = inhibition, usual class: inhibitors. AmpC nitrocefin hydrolysis, absorbance 480 nm, 0.0001% Triton. P00811. actives 0.52% (n = 330,000);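 further: potency means the concentration at half of the fitted maximal effect; plate controls were no compound for no effect and no enzyme for full effect; nearly all actives have a fitted effect of over 20% in size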
Target sequence (P00811 whole entry, looked up): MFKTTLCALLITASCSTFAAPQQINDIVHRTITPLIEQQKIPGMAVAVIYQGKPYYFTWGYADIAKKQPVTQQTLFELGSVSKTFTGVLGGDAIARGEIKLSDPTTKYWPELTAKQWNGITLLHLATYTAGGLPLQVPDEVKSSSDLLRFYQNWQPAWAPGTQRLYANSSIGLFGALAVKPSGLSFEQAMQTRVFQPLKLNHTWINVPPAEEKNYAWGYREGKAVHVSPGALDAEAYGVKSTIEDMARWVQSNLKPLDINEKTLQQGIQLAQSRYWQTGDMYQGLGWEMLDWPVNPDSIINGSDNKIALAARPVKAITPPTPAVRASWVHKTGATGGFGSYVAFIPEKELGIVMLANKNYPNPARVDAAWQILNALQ
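AmpC (5.3 nM in the dispensed reagent) in 20 mM phosphate pH 7.0 with 0.01% (detergent screen) or 0.0001% Triton X-100 was preincubated with compounds for 15 min at room temperature. Nitrocefin was then added from an 800 uM solution, and hydrolysis was followed at 480 nm.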
AmpC inh detg: qHTS Inhibitors of AmpC Beta-Lactamase (assay with detergent); actives 0.041% (n = 370,000); P00811; AmpC hydrolysis of nitrocefin, absorbance 480 nm, 0.01% Triton; AID 485294, 2010; Potency, µM (series often up to 114 µM), without a hit: top-dose activity change, negative = inhibition, usual class: inhibitors;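 further: potency means the concentration at half of the fitted maximal effect; 0% = no-compound wells and -100% = no-enzyme wells; nearly all actives have a fitted effect of over 25% in size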
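20 mM phosphate pH 7.0 + 0.01% (detergent screen) or 0.0001% Triton X-100; 5.3 nM AmpC reagent; cpd preinc 15 min RT; nitrocefin (800 uM stock) to start; A480 q20 s × 4 min; Activity was normalised to no-enzyme and no-compound control wells.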
Cycloheximide cs: Cycloheximide Counterscreen for Small Molecule Inhibitors of Shiga Toxin; cell reporter, cycloheximide protein synthesis inhibition counterscreen; AID 2314, 2010; actives 12% (n = 300,000); max response, %; in the data active means max response mostly above about 13%, no sharp cut-off; inactive means mostly below about 14%; further: read at 38.3 µM for the half of the compounds with a filed dose; 0% is about no effect
The depositor's hits bear a star; ? = inconclusive; / = no result given. Unless noted, the call rests on the fitted dose curve; in most records, active means well fitted curve in the direction sought with a large enough effect; inconclusive means small, poorly fitted or top-dose-only effect, or another doubt; inactive means no such curve, though single readings can be large; an effect the other way counts as inactive or inconclusive.

SMILES | AMA1-RON2 inh | SARS PLP yeast | Shiga inhibitor | AmpC no deterg | AmpC inh detg | Cycloheximide cs
Cc1ccc(NC(=O)c2cccs2)cc1 | 31% | -13% | 81 | -16% | -6% | 53*
NC(=S)N/N=C/c1ccc(-c2cc(Cl)c(Cl)cc2Cl)o1 | 64% | -1% | -3 | 20µM* | 0% | -1
Cc1ccccc1NC(=O)NCCc1c[nH]c2ccccc12 | -13% | -5% | 13 | -40% | -3% | 10
CN(C)c1cc(O)c(C(=S)Nc2ccccc2)c(N(C)C)c1 | -9% | -12% | 41* | -25% | -10% | 22*
COc1cccc(Nc2nc3ccc(OC)cc3s2)c1 | -8% | -14% | 89* | -37% | 4% | 57*
Cc1cccc(Nc2nc(Cl)ncc2F)c1C | 0% | 3% | / | -22% | -2% | 4
O=C(c1cc2cc(Cl)ccc2o1)N1CCCCCC1 | 7% | 8% | / | -10% | ? | /
COc1ccc(NC(=O)c2csc(Cc3ccccc3)n2)cc1 | 0% | -30% | 74 | -51% | -4% | 43*
CCCn1c2ccccc2c2cnn(CC(=O)N3CCC(C(=O)OCC)CC3)c(=O)c21 | / | / | / | / | 6% | /
O=c1c2c3c(sc2[nH]c(=S)n1Cc1ccco1)CCC3 | 109% | -1% | 16 | 20µM* | 3% | 1
CCOC(=O)CN1CC23C=CC(O2)C(C(=O)Nc2ccc(OCC)cc2)C3C1=O (centres undefined) | -2% | -2% | -3 | 7.9µM* | ? | -3
CCOC(=O)c1ccc(NC(=O)Nc2ccc(Cl)cn2)cc1 | 3% | 0% | 18 | -27% | -6% | -3
COc1ccc(-c2cc(C(=O)NCC(C)C)no2)cc1 | -18% | 5% | 71* | -8% | -5% | 38*
O=C(Nc1nc2ccccc2s1)c1ccccc1 | -2% | -6% | 91* | -33% | 2% | 28*
O=C(Cc1c[nH]c2ccccc12)Nc1cccc(S(=O)(=O)N2CCCCC2)c1 | / | 0% | -9 | -53% | -12% | -1
O=C(Cn1cc2c(n1)CCCCC2)NCc1ccccc1 | 12% | -9% | -3 | -4% | ? | -4
CC(C)C(=O)c1cn(CC(=O)NCc2ccco2)c2ccccc12 | 0% | -13% | 58* | -14% | ? | 30*
COC(=O)c1ccc(NC(=O)c2cn(-c3cccc(C)n3)cn2)cc1 | -2% | -4% | -3 | -8% | -8% | 1
CCN1CCCc2cc(CN(CCN3CCOCC3)C(=S)Nc3ccccc3C)ccc21 | 61% | 0% | -11 | 4% | 9% | 0
CC(C)(C)CN1CCNC(=O)C1CC(=O)NCCc1cnn(-c2ccccc2)c1 (centres undefined) | 17% | -2% | 6 | 83% | -4% | 12*
CC(C)c1ccc(CCNC(=O)CCNC(=O)c2ccc(Br)cc2)cc1 | 11% | -4% | -3 | -16% | -4% | -1
COc1ccc(C(=O)N/N=C/c2ccc(OC)c(COc3ccc(F)cc3)c2)cc1 | -5% | 22% | 13 | -4% | 3% | 19
Cc1ccc(NS(=O)(=O)c2ccc(Br)cc2)nc1 | 0% | 0% | -3 | -7% | 1% | -3
CC(Sc1ncc(C#N)c(N)n1)C(=O)Nc1ccccc1 (centres undefined) | 17% | 3% | -3 | -26% | 1% | 1
COC(=O)c1sccc1NC(=O)c1ccccc1Br | 36% | / | / | / | / | /
O=Nc1c(-c2c(O)[nH]c3cc(Br)ccc23)[nH]c2ccccc12 | 10µM* | -29% | 30* | 5.6µM* | ? | 30*
C/C(=N\NC(=O)c1ccncc1)C12CC3CC(CC(C3)C1)C2 | 9% | -2% | 11 | -1% | ? | 10
COc1ccc(C(=O)Nc2ccccc2N2CCOCC2)cc1S(=O)(=O)N1CCOCC1 | 0% | -2% | / | 108% | 0% | /
